Source: PubChem BioAssay (EPA / NIEHS)
Some structures have more than one record in an assay (separate samples or runs), and their calls can disagree. Activity calls are given as the source filed them. How the source made its calls: active means hit-call score of the fitted dose curve at least 0.9, where 1 is the maximum; inactive means score below 0.9.

Tests used:
[1] = BSK_hDFCGF_SRB: Viability Assessment in the BioMAP Diversity Plus: hDFCGF Assay (AID 2283061); details: primary human foreskin fibroblasts;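 further: cells exposed to compound for 24 h before the read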
Outline: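 Cells were dosed with test chemical, cultured 24 h, fixed with 10% TCA, then stained with 0.1% SRB and read at 560 nm. The fibroblasts were human foreskin primary cells, and DMSO served as baseline.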

[2] = read-out: TIMP metallopeptidase inhibitor 1 (TIMP1), TIMP1 (gene 7076); assay: BSK_hDFCGF_TIMP1: BioMAP Diversity Plus: hDFCGF Assay for TIMP metallopeptidase inhibitor 1 (TIMP1) Biomarker Activity (AID 2283062); details: primary human foreskin fibroblasts; actives raise or lower the signal
Outline: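 Fibroblasts from human foreskin are treated with test chemical and harvested at 24 h. TIMP-1 is quantified by ELISA, and gain or loss of signal is scored against DMSO.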

[3] = read-out: Monokine induced gamma interferon (MIG), CXCL9 (gene 4283); assay: BSK_hDFCGF_MIG: BioMAP Diversity Plus: hDFCGF Assay for Monokine induced gamma interferon (MIG) Biomarker Activity (AID 2283063); details: primary human foreskin fibroblasts; actives raise or lower the signal
Outline: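 MIG signal, determined by ELISA, reflects 24 h chemical exposure of human skin primary fibroblasts. DMSO serves as negative control and baseline.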

[4] = read-out: Matrix Metallopeptidase 1 (MMP1), MMP1 (gene 4312); assay: BSK_hDFCGF_MMP1: BioMAP Diversity Plus: hDFCGF Assay for Matrix Metallopeptidase 1 (MMP1) Biomarker Activity (AID 2283064); details: primary human foreskin fibroblasts; actives raise or lower the signal
Outline: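 Primary human foreskin fibroblasts in the hDFCGF system were dosed with test chemical, and MMP1 was measured by ELISA 24 h later. Values come from bidirectional curve fitting against the DMSO baseline.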

[5] = read-out: Vascular cell adhesion molecule 1 (VCAM1), VCAM1 (gene 7412); assay: BSK_hDFCGF_VCAM1: BioMAP Diversity Plus: hDFCGF Assay for Vascular cell adhesion molecule 1 (VCAM1) Biomarker Activity (AID 2283065); details: primary human foreskin fibroblasts; actives raise or lower the signal;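 on AC50: VCAM-1 protein level quantified by ELISA after 24 h chemical exposure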
Outline: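 Cells are dosed, cultured for 24 h, then VCAM-1 is quantified by ELISA; signal increases and decreases are both fitted relative to DMSO.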

[6] = read-out: Plasminogen activator inhibitor-1 (PAI1), SERPINE1 (gene 5054); assay: BSK_hDFCGF_PAI1: BioMAP Diversity Plus: hDFCGF Assay for Plasminogen activator inhibitor-1 (PAI1) Biomarker Activity (AID 2283066); details: primary human foreskin fibroblasts; actives raise or lower the signal
Outline: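 Human foreskin fibroblasts in the hDFCGF system were dosed with compound for 24 h; PAI-1 was quantified by ELISA. Bidirectional curve fitting used DMSO as negative control and baseline.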

[7] = read-out: Intercellular Adhesion Molecule 1 (ICAM1), ICAM1 (gene 3383); assay: BSK_KF3CT_ICAM1: BioMAP Diversity Plus: KF3CT Assay for Intercellular Adhesion Molecule 1 (ICAM1) Biomarker Activity (AID 2283067); details: primary human keratinocytes with fibroblasts; actives raise or lower the signal
Outline: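 Dose the keratinocyte/fibroblast co-culture, wait 24 h, measure ICAM-1 by ELISA, then fit increases or decreases against DMSO. Cytotoxicity is checked in parallel cultures by SRB total-protein staining.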

[8] = read-out: Interferon-gamma inducible Protein 10 (IP10), CXCL10 (gene 3627); assay: BSK_KF3CT_IP10: BioMAP Diversity Plus: KF3CT Assay for Interferon-gamma inducible Protein 10 (IP10) Biomarker Activity (AID 2283068); details: primary human keratinocytes with fibroblasts; actives raise or lower the signal
Outline: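 In a primary skin co-culture of keratinocytes and fibroblasts, IP-10 is quantified by ELISA at 24 h after dosing. SRB staining of parallel wells monitors overt toxicity. Curves are fitted both directions against DMSO.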

[9] = BSK_KF3CT_SRB: Viability Assessment in the BioMAP Diversity Plus: KF3CT Assay (AID 2283069); details: primary human keratinocytes with fibroblasts;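 further: total protein by sulforhodamine B staining as a cytotoxicity measure; read 24 h after compound addition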
Outline: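 Human primary keratinocyte plus foreskin fibroblast co-culture exposed to chemicals for 24 h. Total protein measured by 0.1% sulforhodamine B staining after 10% TCA fixation, read at 560 nm; bidirectional fitting versus DMSO baseline.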

[10] = read-out: Interleukin-1 alpha (IL1a), IL1A (gene 3552); assay: BSK_KF3CT_IL1a: BioMAP Diversity Plus: KF3CT Assay for Interleukin-1 alpha (IL1a) Biomarker Activity (AID 2283070); details: primary human keratinocytes with fibroblasts; actives raise or lower the signal
Outline: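 Human keratinocyte plus foreskin fibroblast primary co-culture, sampled 24 h after chemical dosing. IL-1a measured by ELISA; responses fitted bidirectionally against DMSO baseline (negative control), so gain or loss of signal both count.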

Measured: AC50

OCc1c[nH]c2ccccc12
inactive: [1] | [2] | [3] | [7] | [8] | [9] | [10]
active: [4] 0.655 µM | [5] 3.97 µM | [6] 4.75 µM

OCCOCCOCCO
inactive: [1] | [2] | [3] | [4] | [5] | [6] | [7] | [8] | [9] | [10]

O=C(O)c1cccc(C[C@@H]2COc3ccc(OCc4nc5cc(F)ccc5s4)cc3[C@@H]2O)c1
inactive: [1] | [2] | [3] | [4] | [5] | [7] | [8] | [9] | [10]

CCc1ccc(O)c(C(C)(C)C)c1
active: [1] 36.2 µM | [2] 31.1 µM | [3] 32.6 µM | [4] 31.8 µM | [5] 30.4 µM | [6] 28.1 µM | [7] 31.2 µM | [8] 36.8 µM | [9] 35.7 µM | [10] 30.5 µM

OCc1ccccc1
inactive: [1] | [2] | [3] | [4] | [5] | [6] | [7] | [8] | [9] | [10]

OC(Cn1cncn1)(Cn1cncn1)c1ccc(F)cc1F
inactive: [1] | [2] | [3] | [4] | [5] | [6] | [7] | [8] | [9] | [10]

O=c1[nH]cnc2c1ncn2[C@H]1CC[C@@H](CO)O1
inactive: [1] | [2] | [3] | [4] | [5] | [6] | [7] | [8] | [9] | [10]

Nc1ccn([C@@H]2O[C@H](CO)[C@@H](O)[C@@H]2O)c(=O)n1
inactive: [1] | [2] | [3] | [4] | [5] | [7] | [8] | [9] | [10]

O=C(NO)C1(NS(=O)(=O)c2ccc(Oc3ccc(F)cc3)cc2)CCOCC1
inactive: [1] | [2] | [3] | [4] | [5] | [7] | [8] | [9] | [10]

c1ccc2cc3ccccc3cc2c1
inactive: [1] | [2] | [3] | [4] | [5] | [6] | [7] | [8] | [9] | [10]

CCCCCOC(C)=O
inactive: [1] | [2] | [3] | [4] | [5] | [6] | [7] | [8] | [9] | [10]

CCc1cccc(CC)c1N
inactive: [1] | [2] | [3] | [4] | [5] | [6] | [7] | [8] | [9] | [10]

CC(=O)c1ccccc1
inactive: [1] | [2] | [3] | [4] | [5] | [7] | [8] | [9] | [10]

OCCC(F)(F)C(F)(F)C(F)(F)C(F)(F)F
active: [10] 8.32 µM
inactive: [1] | [2] | [3] | [4] | [5] | [6] | [7] | [8] | [9] | [10]

FC(F)=C(F)C(F)(F)C(F)(F)C(F)(F)C(F)(F)C(F)(F)C(F)(F)F
inactive: [1] | [2] | [3] | [4] | [5] | [7] | [8] | [9] | [10]

O=S1(=O)CCCO1
inactive: [1] | [2] | [3] | [4] | [5] | [7] | [8] | [9] | [10]

CCCCCCOC(=O)CC(CC(=O)OCCCCCC)(OC(=O)CCC)C(=O)OCCCCCC
inactive: [1] | [2] | [3] | [4] | [5] | [7] | [8] | [9] | [10]

OC[C@H]1O[C@@](CO)(O[C@H]2O[C@H](CO)[C@@H](O)[C@H](O)[C@H]2O)[C@@H](O)[C@@H]1O
inactive: [1] | [2] | [3] | [4] | [5] | [7] | [8] | [9] | [10]

CNC(C)=O
inactive: [1] | [2] | [3] | [4] | [5] | [6] | [7] | [8] | [9] | [10]

CCCCCCCC1CCC(=O)O1 (configuration not stated)
inactive: [1] | [2] | [3] | [4] | [5] | [7] | [8] | [9] | [10]

OCCNCCO
inactive: [1] | [2] | [3] | [4] | [5] | [6] | [7] | [8] | [9] | [10]

CC[C@H](C)C(=O)O[C@H]1C[C@H](O)C=C2C=C[C@H](C)[C@H](CC[C@@H](O)C[C@@H](O)CC(=O)O)[C@H]21
inactive: [1] | [2] | [3] | [4] | [5] | [7] | [8] | [9] | [10]

COc1cc(C(C)C)c2c(c1)S(=O)(=O)N(COc1cc(=O)n3cccc(OCCN4CCCCC4)c3n1)C2=O
active: [1] 8.05 µM | [3] 5.41 µM | [4] 1.3 µM | [5] 2.72 µM | [6] 6.38 µM | [8] 7.22 µM | [10] 5 µM
inactive: [2] | [7] | [9]

CCCCCCCCCCCCCCO
inactive: [2] | [4] | [7] | [8] | [9] | [10]
active: [1] 30.2 µM | [3] 10.8 µM | [5] 20 µM | [6] 27 µM

FC(F)(F)COC(OCC(F)(F)F)OCC(F)(F)F
inactive: [1] | [2] | [3] | [4] | [5] | [6] | [7] | [8] | [9] | [10]

CC(C)CCCCCCOC(=O)C1CCCCC1C(=O)OCCCCCCC(C)C (configuration not stated)
inactive: [1] | [2] | [3] | [4] | [5] | [6] | [7] | [8] | [9] | [10]

COCc1nnc(-c2ccc[n+]([O-])c2)n1-c1c(Cl)c(Cl)cc2[nH]c(=O)c(=O)[nH]c12
inactive: [1] | [2] | [3] | [4] | [5] | [7] | [8] | [9] | [10]

Cn1c(=O)c2[nH]cnc2n(C)c1=O
inactive: [6]

CCN(CC)C(=S)SSC(=S)N(CC)CC
active: [6] 3.95 µM
